Results from PubChem BioAssay AID743100 (Vanderbilt Specialized Chemistry Center, 2013).
Activity calls are given as the source filed them.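 Rule for the calls: active = calcium response above 60% of the acetylcholine maximum at human M5, as a positive modulator; inactive = the rest.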

What follows are compounds tested against Muscarinic acetylcholine receptor M5 (Homo sapiens) (UniProt P08912) (assay: potentiators of ACh response at human M5 – cell-based, single concentration, CHO-K1 hM5, calcium flux (AID 743100)). Conditions: CHO-K1 hM5, Fluo-4 calcium flux, ACh EC20, active compounds read high; at 10 µM unless noted.
Muscarinic acetylcholine receptor M5 (Homo sapiens), sequence (P08912 whole entry, looked up): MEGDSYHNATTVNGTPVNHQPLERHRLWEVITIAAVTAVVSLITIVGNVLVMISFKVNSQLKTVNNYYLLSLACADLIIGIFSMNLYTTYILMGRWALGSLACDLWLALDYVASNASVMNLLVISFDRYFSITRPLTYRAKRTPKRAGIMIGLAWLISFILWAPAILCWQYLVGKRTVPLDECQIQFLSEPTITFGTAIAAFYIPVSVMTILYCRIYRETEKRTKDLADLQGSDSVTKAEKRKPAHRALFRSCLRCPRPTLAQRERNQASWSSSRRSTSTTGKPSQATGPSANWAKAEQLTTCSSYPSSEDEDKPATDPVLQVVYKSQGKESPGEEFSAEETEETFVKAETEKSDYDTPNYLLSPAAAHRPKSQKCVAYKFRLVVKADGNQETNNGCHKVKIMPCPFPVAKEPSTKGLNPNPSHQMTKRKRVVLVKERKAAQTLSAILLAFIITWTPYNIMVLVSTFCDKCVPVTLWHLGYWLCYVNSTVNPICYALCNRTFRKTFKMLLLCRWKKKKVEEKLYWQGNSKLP

| SMILES | % ACh max response |
| --- | --- |
| CCN(C(=O)C1CCN(S(=O)(=O)c2cc(F)c(F)c(F)c2)CC1)[C@H](C)c1ccccc1 | 71.9% (active) |
| CCN(Cc1ccccc1)C(=O)C1CCN(S(=O)(=O)c2ccccc2)CC1 | 71.5% [at 30 µM] (active) |
| CCN(Cc1ccccc1)C(=O)C1CCN(S(=O)(=O)c2cccc(F)c2)CC1 | 63.2% [at 30 µM] (active) |
| CCN(Cc1ccccc1)C(=O)C1CCN(S(=O)(=O)c2ccccc2OC(F)(F)F)CC1 | 17.5% [at 30 µM] (inactive) |
| CCN([C@H](C)c1ccccc1)S(=O)(=O)C1CCN(S(=O)(=O)c2ccc3[nH]ncc3c2)CC1 | 18.7% (inactive) |
| CCN(Cc1ccccc1)C(=O)C1CCN(S(=O)(=O)c2ccc(OC(F)F)cc2)CC1 | 66.1% [at 30 µM] (active) |
| COc1ccc(S(=O)(=O)N2CCC(C(=O)N3CCCC3c3ccccc3)CC2)cc1 (configuration not stated) | 25.6% [at 30 µM] (inactive) |
| CCN(Cc1ccc(OC)cc1)C(=O)C1CCN(S(=O)(=O)c2ccc3cn[nH]c3c2)CC1 | 32% (inactive) |
| CCN(Cc1ccc(C(F)(F)F)cc1)C(=O)C1CCN(S(=O)(=O)c2ccc3cn[nH]c3c2)CC1 | 24.2% (inactive) |
| CCN(Cc1ccccc1)C(=O)C1CCN(S(=O)(=O)c2ccc3ncccc3c2)CC1 | 63.4% [at 30 µM] (active) |
| CCN(Cc1ccccc1)C(=O)C1CCN(S(=O)(=O)c2ccncc2)CC1 | 24.6% (active) |
| CC1c2ccccc2CCN1C(=O)C1CCN(S(=O)(=O)c2ccc3[nH]ncc3c2)CC1 (configuration not stated) | 40.4% (inactive) |
